# From PubChem BioAssay AID1159554 (Broad Institute, 2015)
# Screen size: about 94,000 compounds; about 2,100 (2.2%) were called active. Cut-off read from the data, not from the text of the source: active = activity change below about -80%; inconclusive = no clear call, values can overlap the other calls; inactive = above that. Only a selection was taken, and actives are over-represented in it overall.
# Assay: P. falciparum Dd2 growth inhibitors, primary screen, SYBR Green fluorescence, single dose replicates (AID 1159554)
# Settings: 72 h, at 10 µM, active compounds read low
row,Compound,activity change
1,Cc1ccccc1S(=O)(=O)N1[C@@H](C#N)[C@H](c2ccccc2)[C@@H]1CO,20.4% (inactive)
2,COCC(=O)Nc1ccc2c(c1)C(=O)N(C)[C@H]1CC[C@@H](CC(=O)NCc3cccc(F)c3)O[C@H]1CO2,-2.71% (inactive)
3,C[C@@H]1CN([C@H](C)CO)C(=O)c2cc(-c3ccccc3)cnc2O[C@H]1CN(C)C(=O)NC1CCCC1,-13% (inactive)
4,O=C(C[C@@H]1CC[C@@H]2[C@H](COC[C@@H](O)CN2C(=O)c2ccccc2F)O1)N1CCOCC1,11.8% (inactive)
5,C[C@H](O)C#Cc1ccc2c(c1)O[C@@H](CN(C)C(=O)C1CC1)[C@H](C)CN([C@H](C)CO)S2(=O)=O,2.01% (inactive)
6,Cc1noc(C)c1S(=O)(=O)N(C)C[C@@H]1OCCCC[C@@H](C)Oc2ccc(NS(=O)(=O)c3ccccc3)cc2C(=O)N([C@H](C)CO)C[C@@H]1C,-10.1% (inactive)
7,C[C@@H]1CCCCO[C@@H](CN(C)S(=O)(=O)c2ccc(Cl)cc2)[C@H](C)CN([C@@H](C)CO)C(=O)c2cc(NC(=O)Cc3ccccc3)ccc2O1,-69% (inactive)
8,COCC(=O)Nc1ccc2c(c1)OC[C@H](C)N(C(=O)c1cnccn1)C[C@@H](C)[C@@H](OC)CN(C)C2=O,-61.6% (inactive)
9,C/C=C/c1ccccc1[C@H]1[C@@H](C#N)N(C(=O)Cc2ccccn2)[C@@H]1CO,1.87% (inactive)
10,CC(C)NC(=O)Nc1ccc2c(c1)C(=O)N([C@@H](C)CO)C[C@H](C)[C@H](CN(C)S(=O)(=O)c1ccc(Cl)cc1)OCCCC[C@H](C)O2,-79.5% (inactive)
11,CO[C@H]1CN(C)C(=O)c2cc(NS(=O)(=O)c3ccccc3)ccc2OC[C@@H](C)N(Cc2nccs2)C[C@@H]1C,-8.31% (inactive)
12,COc1ccc(NC(=O)N(C)C[C@H]2Oc3c(NC(=O)NC(C)C)cccc3C(=O)N([C@@H](C)CO)C[C@H]2C)cc1,-84.2% (active)
13,O=C1CN(Cc2ccccc2)C[C@H]2[C@H](c3ccc(-c4ccccc4)cc3)[C@@H](CO)N12,-11% (inactive)
14,O=C([C@@H]1[C@@H](CO)[C@@H]2Cn3c(ccc(-c4cncnc4)c3=O)[C@@H]2N1C(=O)C1CCC1)N1CCCCC1,34% (inactive)
15,Cc1noc(C)c1NC(=O)Nc1ccc2c(c1)C(=O)N([C@H](C)CO)C[C@H](C)[C@H](CN(C)Cc1ccc(Oc3ccccc3)cc1)O2,-39.9% (inactive)
16,C[C@H](O)C#Cc1cnc2c(c1)C(=O)N([C@H](C)CO)C[C@H](C)[C@H](CN(C)C(=O)c1ccc(F)cc1)O2,8.85% (inactive)
17,COc1ccc(S(=O)(=O)N2CCCCN3[C@@H](CO)[C@@H](c4ccc(C#CCC(C)C)cc4)[C@@H]3C2)cc1,-87.6% (active)
18,CCC(=O)N1CCC2(CC1)CN(Cc1cccc(OC)c1)[C@@H](CO)c1[nH]c3cc(OC)ccc3c12,-89.5% (active)
19,CC(C)(C)[S@](=O)N1Cc2cc(C(=O)N3CCCCC3)nc(-c3cccc(Br)c3)c2[C@@H]1CCO,-2.81% (inactive)
20,CCS(=O)(=O)N1CC2(C1)CN(S(=O)(=O)c1ccccc1)[C@H](CO)c1c2c2ccc(OC)cc2n1C,-29.8% (inactive)
21,O=C(NC[C@H]1CC[C@@H]2[C@@H](CN2S(=O)(=O)c2ccccc2F)O1)C1CCCCC1,81.8% (inactive)
22,Cc1ccc(S(=O)(=O)Nc2ccc3c(c2)C(=O)N([C@@H](C)CO)C[C@@H](C)[C@H](CN(C)Cc2ccc(Cl)c(Cl)c2)OCCCC[C@@H](C)O3)cc1,-43.2% (inactive)
23,C[C@H]1CN([C@@H](C)CO)C(=O)c2cccc(NS(=O)(=O)c3cccs3)c2O[C@H]1CN(C)Cc1ccc(C(=O)Nc2ccccc2N)cc1,-87.1% (active)
24,C[C@@H]1CN([C@H](C)CO)C(=O)c2c(c3ccccc3n2C)-c2ccccc2CO[C@@H]1CN(C)Cc1ccc(F)cc1,-64.4% (inactive)

row,Compound,activity change
1,COc1cccc(C#Cc2ccc([C@H]3[C@@H](CO)N(C(=O)c4ccccn4)[C@H]3C#N)cc2)c1,-92% (active)
2,CCCC(=O)N1CC2(CN(C(=O)NC(C)C)C2)c2c([nH]c3cc(OC)ccc23)[C@@H]1CO,16.5% (inactive)
3,O=C(C1CCC1)N1CC[C@@H]2[C@H]1c1cc(C#Cc3ccc(F)cc3)ccc1N[C@@H]2CO,-70.8% (inactive)
4,COc1ccccc1S(=O)(=O)N[C@@H]1CC[C@@H](CCNC(=O)C2CCCCC2)O[C@@H]1CO,-1.07% (inactive)
5,Cc1noc(C)c1S(=O)(=O)Nc1ccc2c(c1)C(=O)N([C@@H](C)CO)C[C@@H](C)[C@H](CN(C)S(=O)(=O)c1ccc(Cl)cc1)OCCCC[C@H](C)O2,-80.6% (active)
6,COc1cccc(-c2ccc([C@@H]3[C@@H](CO)N(C(=O)c4ccccn4)[C@H]3C#N)cc2)c1,-11.6% (inactive)
7,CCC(=O)N1CC2(CN(Cc3ccc(Cl)cc3)C2)c2c([nH]c3cc(OC)ccc23)[C@@H]1CO,-23% (inactive)
8,CC(C)NC(=O)Nc1ccc2c(c1)CC(=O)N([C@@H](C)CO)C[C@@H](C)[C@H](CN(C)CC1CC1)O2,1.75% (inactive)
9,C[C@@H]1CCCCO[C@@H](CN(C)C(=O)Nc2ccc(F)cc2)[C@H](C)CN([C@H](C)CO)C(=O)c2cc(NC(=O)Nc3cccc4ccccc34)ccc2O1,-24.3% (inactive)
10,C[C@@H]1CN([C@@H](C)CO)C(=O)c2cccc(NC(=O)Nc3ccccc3)c2O[C@H]1CN(C)Cc1ccccc1,-14.5% (inactive)
11,C/C=C/c1ccc([C@@H]2[C@@H](CO)N(CC3CCCC3)C23CN(S(=O)(=O)CC)C3)cc1,-78.3% (inactive)
12,O=C1CN(S(=O)(=O)c2ccccc2)C[C@H]2[C@H](c3ccc(C4=CCCC4)cc3)[C@@H](CO)N12,5.25% (inactive)
13,C[C@@H]1CN([C@H](C)CO)C(=O)c2cc(NC(=O)Nc3ccccc3)ccc2O[C@@H](C)CCCCO[C@H]1CN(C)Cc1ccc(C(F)(F)F)cc1,-85.7% (active)
14,C[C@H]1CCCCO[C@@H](CN(C)C(=O)Nc2ccccc2)[C@@H](C)CN([C@@H](C)CO)C(=O)c2cc(NC(=O)Nc3ccc(F)cc3)ccc2O1,-17.9% (inactive)
15,COCC(=O)N1[C@H](CO)[C@@H](c2ccccc2)C12CN(Cc1cc(F)ccc1F)C2,-89% (active)
16,CN1C(=O)c2cc(NC(=O)c3cccc(F)c3)ccc2OC[C@H]2O[C@@H](CC(=O)NCc3ccccc3Cl)CC[C@@H]21,-47.4% (inactive)
17,C[C@@H]1CN([C@H](C)CO)C(=O)Cc2cc(NC(=O)Nc3ccccc3)ccc2O[C@@H]1CN(C)Cc1ccc(C(F)(F)F)cc1,2.2% (inactive)
18,CC(C)NC(=O)N(C)C[C@@H]1OCCCC[C@@H](C)Oc2ccc(NC(=O)Cc3ccccc3)cc2C(=O)N([C@H](C)CO)C[C@H]1C,-13.3% (inactive)
19,C[C@@H]1CN([C@@H](C)CO)S(=O)(=O)c2ccc(C#Cc3ccncc3)cc2O[C@@H]1CN(C)S(=O)(=O)c1ccccc1,-55.9% (inactive)
20,C[C@H]1CN([C@@H](C)CO)C(=O)c2c(c3ccccc3n2C)-c2ccccc2CO[C@@H]1CN(C)C(=O)Nc1ccnc(N2CCOCC2)c1,-58.1% (inactive)
21,COc1ccc(NC(=O)N(C)C[C@H]2OCCCC[C@H](C)Oc3ccc(NS(=O)(=O)c4ccc(Cl)cc4)cc3C(=O)N([C@@H](C)CO)C[C@H]2C)cc1,-68.7% (inactive)
22,COc1ccccc1S(=O)(=O)N1C[C@@H](O)COC[C@H]2O[C@H](CC(=O)O)CC[C@@H]21,-3.23% (inactive)
23,CC(=O)N1[C@H](CO)[C@H](c2ccccc2)C12CN(C(=O)c1ccccn1)C2,-28.2% (inactive)
24,O=C(Nc1ccc(F)cc1)N[C@H]1C=C[C@@H](CC(=O)N2CCOCC2)O[C@H]1CO,-16.7% (inactive)

row,Compound,activity change
1,COc1ccccc1NC(=O)N1CC(=O)N2[C@@H](CO)[C@H](c3ccc(C#CC4CC4)cc3)[C@@H]2C1,-3.54% (inactive)
2,CO[C@H]1CN(C)C(=O)c2cc(NC(=O)c3ccc4c(c3)OCO4)ccc2OC[C@@H](C)N(CCC(F)(F)F)C[C@H]1C,-12.7% (inactive)
3,CCC(=O)Nc1ccc2c(c1)OC[C@H](C)N(C(=O)Cc1cccnc1)C[C@@H](C)[C@@H](OC)CN(C)C2=O,8.05% (inactive)
4,COc1ccc2c3c([nH]c2c1)[C@@H](CO)N(Cc1ccncc1)CC31CN(C(=O)CN(C)C)C1,-8.59% (inactive)
5,CCC(=O)Nc1ccc2c(c1)C(=O)N(C)C[C@H](OC)[C@H](C)CN(C(=O)c1ccccn1)[C@@H](C)CO2,15.8% (inactive)
6,C/C=C/c1ccccc1[C@H]1[C@@H](C#N)N(c2nc(CC)cs2)[C@@H]1CO,-82.9% (active)
7,COc1ccccc1NC(=O)N1C[C@H]2[C@@H](c3ccccc31)[C@@H](CO)N2C(=O)C1CCCC1,-11.4% (inactive)
8,C[C@@H]1CN([C@H](C)CO)C(=O)c2cccc(NC(=O)Nc3cccc4ccccc34)c2O[C@@H]1CN(C)C(=O)Nc1ccc(F)cc1,-95.3% (active)
9,O=C(NC1CCC1)[C@@H]1[C@@H](CO)[C@@H]2Cn3c(ccc(/C=C/c4ccccc4)c3=O)[C@@H]2N1Cc1ccncc1,-2.62% (inactive)
10,C[C@@H]1CN([C@@H](C)CO)C(=O)c2cc(NC(=O)Nc3ccc(C(F)(F)F)cc3)ccc2O[C@@H](C)CCCCO[C@@H]1CN(C)C(=O)Nc1cccc2ccccc12,-85.5% (active)
11,O=C1CN(S(=O)(=O)Cc2ccccc2)C[C@@H]2[C@@H](c3ccc(C#Cc4ccccc4)cc3)[C@@H](CO)N12,-68.4% (inactive)
12,O=C(C[C@@H]1CC[C@@H](NS(=O)(=O)c2ccc(F)cc2)[C@@H](CO)O1)NCCc1ccncc1,23.4% (inactive)
13,C[C@H](CO)N1C[C@H](C)[C@@H](CN(C)C(=O)Cc2ccccn2)Oc2cc(-c3cccc(C(=O)N(C)C)c3)ccc2S1(=O)=O,-3.07% (inactive)
14,C[C@H]1CN([C@@H](C)CO)C(=O)Cc2cc(NS(=O)(=O)c3ccccc3)ccc2O[C@@H]1CN(C)Cc1ccc(C(=O)Nc2ccccc2N)cc1,-81.4% (active)
15,CCCN(C)C[C@@H]1OCCCC[C@H](C)Oc2ccc(NS(=O)(=O)c3ccc(C)cc3)cc2C(=O)N([C@H](C)CO)C[C@@H]1C,-87.8% (active)
16,CCCC(=O)Nc1ccc2c(c1)C(=O)N(C)C[C@H](OC)[C@H](C)CN(CCc1ccccc1)[C@H](C)CO2,-14.1% (inactive)
17,C[C@@H]1CN([C@@H](C)CO)C(=O)c2cccc(NC(=O)c3cnccn3)c2O[C@H]1CN(C)Cc1ccc(C(=O)O)cc1,-5.79% (inactive)
18,C[C@H](CO)N1C[C@H](C)[C@@H](CN(C)CC2CC2)OCCCC[C@H](C)Oc2ccc(NC(=O)Nc3ccccc3)cc2C1=O,3.68% (inactive)
19,Cc1ccc(S(=O)(=O)Nc2ccc3c(c2)CC(=O)N([C@H](C)CO)C[C@@H](C)[C@H](CN(C)Cc2ccc(C(F)(F)F)cc2)O3)cc1,32% (inactive)
20,COc1ccc(C#Cc2ccc([C@H]3[C@@H](CO)N4CCCCN(C(=O)Nc5ccccc5)C[C@H]34)cc2)cc1,-69.3% (inactive)
21,O=C(NC1CCCCC1)N1CC2(C1)[C@H](c1ccccc1)[C@@H](CO)N2S(=O)(=O)Cc1ccccc1,-4.41% (inactive)
22,COc1ccc(C#Cc2ccc3c(c2)O[C@@H](CN(C)C(=O)Nc2cccc(OC)c2)[C@H](C)CN([C@H](C)CO)S3(=O)=O)cc1,-89.8% (active)
23,O=S(=O)(NC[C@H]1[C@@H](c2ccccc2)[C@@H](CO)N1CC1CC1)c1ccccc1,10.7% (inactive)
